In PubChem BioAssay AID1458 (National Center for Advancing Translational Sciences (NCATS), 2008):
In all, about 210,000 compounds went through this assay and about 5,900 (2.8%) were called active. A call without a number means that no potency is given here. Inconclusive results (about 5%) are left out. This is one part of a sample in which actives are shown more often than they occur. Calls come from the whole dose curve; as a rule, active = well fitted activation curve with a large enough effect; inconclusive = small, poorly fitted or top-dose-only effect; inactive = no such curve, though single readings can be large or run the other way.

experiment: qHTS Assay for Enhancers of SMN2 Splice Variant Expression; conditions: HEK293 SMN2-luciferase splicing reporter, luminescence, 30-36 h; series mostly up to 46.1 µM; note: nearly all actives have a fitted effect of over 55% in size
Summary of the method: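 HEK293 cells carry an SMN2 […]–luciferase reporter in which exon 7 inclusion puts luciferase in frame. Cells were plated 10-12 h before compound addition, then incubated 30-36 h at 37C. ONE-Glo luminescence was read; sodium butyrate at 4.5 mM final served as control.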
Potency is the fitted concentration of half-maximal effect.

| SMILES | Potency |
| --- | --- |
| CC1CCN(C(=O)Cn2c(=O)n(-c3ccc(Cl)cc3)c(=O)c3c4c(sc32)CCC4)CC1 | inactive |
| COc1cccc(OCC(=O)Nc2ccccc2C(N)=O)c1 | 11.2 µM (active) |
| CCc1nccn1S(=O)(=O)c1cc(Br)ccc1Br | inactive |
| COc1ccc(C(=O)Nc2onc3c2CCCC3)cc1 | 0.794 µM (active) |
| Cc1ccc(Cl)cc1N1CCN(C(=O)C2CCC(CNS(=O)(=O)c3cccs3)CC2)CC1 (stereo not given) | inactive |
| COC(=O)c1ccccc1NC(=O)c1ccc2c(=O)n3c(nc2c1)CCCCC3 | inactive |
| CCc1ccccc1NC(=O)CSc1nnc(-c2ccncc2)o1 | inactive |
| FC(F)Oc1ccc(NC(=S)NCc2ccco2)cc1Cl | inactive |
| CC(C)c1ccc(Nc2nnc(SCC(=O)c3nnc(-c4ccccc4)o3)s2)cc1 | 10 µM (active) |
| O=C(NCC1CCC(C(=O)O)CC1)OCc1ccccc1 (stereo not given) | inactive |
| CCOC(=O)C1CCN(C(=O)CSc2c3c(nc4ccc(Cl)cc24)CCCC3)CC1 | inactive |
| O=C(c1ccco1)n1nc(-c2ccc(Cl)cc2)nc1NCc1ccccc1 | inactive |
| O=C(c1cnn2ccccc12)N1CCc2ccccc21 | 11.2 µM (active) |
| Cc1ccc(NC(=S)NCc2ccccc2Cl)c(C)c1 | inactive |
| COc1ccc(C(=O)/C=C/Nc2ccccn2)cc1 | 1.41 µM (active) |
| C/C(=N/NC(=O)c1ccc(NC(=O)c2ccc(F)cc2)cc1)c1ccccc1 | inactive |
| Cc1cccc(N(CC(=O)Nc2ccc(-c3nc4ccc(C)cc4s3)cc2)S(C)(=O)=O)c1 | inactive |
| Cc1cnc(C(=O)OCC(=O)N2CCc3ccccc32)cn1 | inactive |
| Cc1cccc(N2CCN(C(=O)c3ccc4c(c3)CCN4S(=O)(=O)c3ccccc3)CC2)c1C | inactive |
| COc1cc2nc(NCC(C)c3ccccc3)n3nc(-c4ccccc4)nc3c2cc1OC (stereo not given) | inactive |
| COc1ccc(/C=C2\NC(=O)[C@@H]3Cc4ccccc4CN3C2=O)cc1 | inactive |
| COc1ccc(Cc2nc(-c3ccccn3)no2)cc1OC | inactive |
| CCC(=O)N1CCc2cc(S(=O)(=O)NC(CC(C)C)C(=O)NCCc3cccc(C)c3)ccc21 (stereo not given) | inactive |
| CC(C)(C)NS(=O)(=O)c1ccc(NC(=O)NC2CCCCC2)cc1 | inactive |

| SMILES | Potency |
| --- | --- |
| COc1ccc(/C=C(\C#N)C(=O)ONC2=NCCCCC2)cc1 | inactive |
| CCCOc1cc(C)c(S(=O)(=O)n2nnc3ccccc32)cc1C | inactive |
| CCN1CCN(Cc2c(O)ccc3oc(C)c(C(=O)Nc4ccc(C)cc4C)c23)CC1 | inactive |
| CC(C)N1CCC(NC(=O)Nc2ccccc2)CC1 | inactive |
| CCCC(=O)Nc1ccc(NC(=O)c2sc3ccccc3c2Cl)cc1 | inactive |
| CCc1nnc(NC(=O)c2c(O)c3c([nH]c2=O)CCCC3)s1 | 14.1 µM (active) |
| CCCN1CCN(CCCNC(=O)Cn2nc(CC)n3c(cc4occc43)c2=O)CC1 | inactive |
| CCCCCc1ccc(-c2ccc(C(=O)O)cc2)nc1 | 3.98 µM (active) |
| Nc1nc2c(ncn2[C@@H]2O[C@H](COP(=O)(O)OP(=O)(O)OP(=O)(O)O)[C@@H](O)C2O)c(=O)[nH]1 (stereo not given in full) | inactive |
| Cc1ccc(/C=N\n2c(-c3ccccc3)n[nH]c2=S)s1 | inactive |
| Cc1cc(O)cc(O)c1C(=O)Cc1cnn(-c2ccccc2)c1 | inactive |
| CC(=O)Nc1cc2ccc(OC(C)=O)cc2oc1=O | inactive |
| Cc1ccc(CN2COc3cc(C)c4c(oc(=O)c5ccccc54)c3C2)cc1 | inactive |
| CCSc1ncc(Cl)c(C(=O)Nc2c(C(=O)c3ccccc3)oc3ccccc23)n1 | inactive |
| CC(=O)NCCc1nc2cc(NC(=O)c3ccccc3)ccc2n1C | 22.4 µM (active) |
| O=C(Nc1cccc(-c2nc3ncccc3o2)c1)c1ccco1 | inactive |
| COc1ccc(C(=O)CSc2nccc(=O)[nH]2)cc1 | inactive |
| Cc1ccc(-c2nn(CCC(=O)Nc3ccc(Cl)c(Cl)c3)c(=O)c3ccccc23)cc1 | inactive |
| CCc1ccccc1NS(=O)(=O)c1ccc2nc(-c3ccccc3)[nH]c2c1 | inactive |
| CCOc1ccc2nc(C(=O)N3CCCC(C)C3)sc2c1 (stereo not given) | 2.82 µM (active) |
| O=c1oc(-c2ccco2)nc2sc3c(c12)CCCCC3 | 14.1 µM (active) |
| Cc1ccc2nc(-c3ccc(NC(=O)CN(C)S(=O)(=O)c4ccccc4)cc3)sc2c1 | 1 µM (active) |
| Cc1c(O)cc(O)c2c(=O)c(-c3ccc(O)cc3)coc12 | inactive |
| COCCNC(=O)C(c1ccc(C)o1)N(Cc1ccccc1)C(=O)Cn1nnc2ccccc21 (stereo not given) | inactive |

| SMILES | Potency |
| --- | --- |
| CC(=O)Nc1cccc(-c2csc(Nc3cccc(C)n3)n2)c1 | 10 µM (active) |
| O=C(/C=C/c1ccc(Cl)cc1)Nc1ccc(S(=O)(=O)Nc2ncccn2)cc1 | inactive |
| CC(C)c1ccc(NS(=O)(=O)c2ccc3[nH]cc(C(=O)NC4CCCC4)c(=O)c3c2)cc1 | inactive |
| Cc1ccc(NC(=O)Nc2ccc3oc(C)nc3c2)cc1 | 11.2 µM (active) |
| O=C(Nc1cc(C(F)(F)F)ccc1Cl)c1ccc2c(c1)CCN2S(=O)(=O)c1ccccc1 | inactive |
| CCOc1ccc2nc(N3CCC(C(=O)Nc4cc(C)ccc4C)CC3)sc2c1 | inactive |
| CCCCNC(=O)c1cc(-c2ccc(Cl)c(Cl)c2)on1 | inactive |
| Cc1ccc(N/N=C2\COC(C)(C)CC2=O)cc1 | 11.2 µM (active) |
| Cc1ccccc1C(=O)Nc1ccc(N2CCCCCC2)cc1 | 12.6 µM (active) |
| Cc1ccc(-c2nn(CCC(=O)Nc3ccc(OC(F)(F)F)cc3)c(=O)c3ccccc23)cc1 | inactive |
| O=C1CCN(C(=S)NCCc2ccccc2)CC1 | inactive |
| CCn1cc(C(=O)NCc2ccccc2)c(=O)c2cc(S(=O)(=O)N3CCCCC3)ccc21 | inactive |
| Cc1ccc(C(=O)CSc2nc(-c3ccccc3)nc3c2CCCC3)c(C)c1 | inactive |
| COc1cccc(OC)c1C(=O)Nc1ccc(N2CCCCC2)cc1 | inactive |
| COc1ccc(N2CCN(Cc3nc4c(c(=O)[nH]c(=O)n4C)n3Cc3ccc(Cl)cc3)CC2)cc1 | inactive |
| COc1ccc2oc(-c3cccc(NC(=O)CSc4ccc(Cl)cc4)c3)nc2c1 | 8.91 µM (active) |
| O=C(CSc1ccc(-c2cccs2)nn1)Nc1ccccc1F | inactive |
| COc1ccc(OC)c(N=Cc2c(O)[nH]c3ccccc23)c1 | inactive |
| COc1cccc(C(=O)NNC(=O)c2ccccc2Br)c1 | inactive |
| Cc1ccc2cccc(NC(=O)c3cccc4ccccc34)c2n1 | inactive |
| CCc1nc2c(cnn2-c2ccc(C)cc2)c(=O)n1-c1ccc(C)cc1 | inactive |
| CN1C(=O)/C(=C/C=C2\SCCN2C)OC1=S | 12.6 µM (active) |
